# Most compounds without a hit are left out; they make up all but 3.3% or so of the library.
# Sm TGR block: qHTS Assay for the Inhibitors of Schistosoma Mansoni Peroxiredoxins | Schistosoma mansoni thioredoxin glutathione reductase (TGR), Q962Y6 | purified TGR, DTNB reduction, TNB absorbance 405 nm | Potency, µM (highest dose often 114 µM), without a hit: at the top dose activity change, negative = inhibition, most hits filed as inhibitors | 360,000 compounds, 3% hits; also: nearly all actives have a fitted effect of over 60% in size
#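 First, TGR (20 nM dispensed) and NADPH were mixed with compound. Second, a 15 min room-temperature incubation followed. Third, further NADPH and then DTNB were added to start the reaction. Finally, TNB absorbance was monitored kinetically.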
# LmPK inh: qHTS Assay for Inhibitors of Leishmania Mexicana Pyruvate Kinase (LmPK); Q27686; purified LmPK, Kinase-Glo ATP luminescence, 1 h; Potency, µM (doses to about 57.5 µM), without a hit: at the highest dose activity change, negative = inhibition, actives largely listed as inhibitors; 290,000 compounds, 0.37% hits; AID 1721, 2009
#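 qHTS format; LmPK 0.1 nM; substrates PEP 0.5 mM and ADP 0.1 mM. One-hour room-temperature incubation, then coupled luciferase luminescence; 0.5 nM enzyme wells mark activation.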
# RE007 growth inh: qHTS Assay for Inhibitors of the HIV-1 protein Vpr; 360,000 compounds, 0.21% hits; Potency, µM (highest dose often 92.2 µM), without a hit: at the highest dose activity change, negative = less growth, actives largely listed as inhibitors; S. pombe RE007 Vpr strain, BacTiter-Glo ATP luminescence, 24 h; active = well fitted falling curve with a large enough effect; inconclusive = small, poorly fitted or top-dose-only effect; inactive = no such curve, though single readings can be large or run the other way; also: nearly all actives have a fitted effect of over 50% in size
#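 Fission yeast strain RE007, carrying one chromosomally integrated HIV-1 vpr copy, was seeded at OD 0.01 in PMG+AL medium with 23 nL pinned compound. After 24 h at 30 °C and 99% humidity, viability was read by BacTiter-Glo luminescence.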
# Giardia FBPA inh: qHTS Assay for Inhibitors of Fructose-1,6-bisphosphate Aldolase from Giardia Lamblia; purified Giardia FBPA; Potency, µM (series often up to 59.6 µM), without a hit: at the top dose activity, negative = inhibition, most hits filed as inhibitors; 290,000 compounds, 0.71% hits; AID 2451, 2010; also: nearly all actives have a fitted effect of over 55% in size
# Target sequence (A8B2U2 whole entry, looked up): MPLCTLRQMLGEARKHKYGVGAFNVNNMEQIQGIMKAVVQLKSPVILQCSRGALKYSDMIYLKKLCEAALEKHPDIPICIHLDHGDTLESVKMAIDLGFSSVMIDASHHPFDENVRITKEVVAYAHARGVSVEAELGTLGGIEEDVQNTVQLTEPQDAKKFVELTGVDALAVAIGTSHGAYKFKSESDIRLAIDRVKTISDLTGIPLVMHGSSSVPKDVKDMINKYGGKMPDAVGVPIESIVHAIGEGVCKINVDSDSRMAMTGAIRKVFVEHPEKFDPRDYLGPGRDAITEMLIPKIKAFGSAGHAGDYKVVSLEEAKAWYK
#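 Giardia FBPA (40 nM reagent) was preincubated 10 min at RT with compound (up to 57.5 uM final), then substrate plus GAPDH/TPI/NAD/arsenate coupling system with diaphorase/resazurin was added; resorufin fluorescence (525/598 nm) was read after 20 min.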
# TbPYK inhibitor: qHTS of Trypanosoma Brucei Inhibitors; TbPYK enzyme, Kinase-Glo Plus ATP luminescence, 45 min; 410,000 compounds, 0.12% hits; pyruvate kinase (Trypanosoma brucei), Q57TT1; Potency, µM (top dose mostly 76.8 µM), for inactives: at the top dose activity, negative = inhibition, most hits filed as inhibitors; also: nearly all actives have a fitted effect of over 50% in size
#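 Luminescence from Kinase-Glo Plus, added after a 45-minute room-temperature reaction, served as the end-point read-out. The enzyme and substrate were preincubated with compound before ADP (130 uM final) initiated turnover. Concentration-effect curves came from normalized qHTS data.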
# The depositor's hits bear a star; ? = inconclusive; / = no result shown. Unless noted, calls follow the shape of the dose curve; as a rule, active = well fitted curve in the direction sought with a large enough effect; inconclusive = small, poorly fitted or top-dose-only effect, or another doubt; inactive = no such curve, though single readings can be large; an effect the other way counts as inactive or inconclusive. % is scaled to controls: 0 for no effect and ±100 for the full control effect; potency is read from the fitted curve at half-maximal effect.
SMILES,Sm TGR block,LmPK inh,RE007 growth inh,Giardia FBPA inh,TbPYK inhibitor
CC(=O)N(Cc1ccccc1)c1ncc2c(n1)c(=O)c(C#N)c1ccccn12,45µM*,1%,0%,?,3%
COc1ccccc1N1C(=O)c2cccnc2C1=O,56µM*,-3%,-12%,6%,-2%
Cn1cnc(S(=O)(=O)N2CCCC(C(=O)Nc3ccc(F)cc3Cl)C2)c1 (configuration not stated),0%,/,/,/,-1%
O=C(NC(=S)Nc1ccccc1N1CCCC1)c1ccco1,?,-2%,-19%,14µM*,-12%
O=C(c1cc2nc(-c3ccco3)cc(C(F)(F)F)n2n1)N1CCN(Cc2ccccc2)CC1,50µM*,-1%,8%,7%,0%
Cc1ccc(-n2nc(C)c3c(C(=O)Nc4ccc(Br)c(C)c4)cc(C)nc32)cc1,5%,/,/,/,-7%
Cc1ccc(-n2c([O-])nc(-[n+]3ccccc3)c2C=O)cc1,40µM*,6%,11%,-6%,-2%
Cc1ccc(Nc2ccc([N+](=O)[O-])nc2[N+](=O)[O-])cc1,45µM*,-2%,0%,-20%,-13%
O=C(c1ccco1)N1CCN(c2nc3ccccc3c(=O)n2-c2ccccc2)CC1,-18%,-6%,-2%,-1%,-1%
Cc1cccc(/C(N)=N/OC(=O)c2ccc(F)cc2)c1,-6%,4.5µM*,?,3%,?
O=C(O)c1ccc(Sc2ccccn2)c([N+](=O)[O-])c1,-4%,2%,8%,12%,0%
CCCCNC(=O)/C(=C\c1ccc([N+](=O)[O-])o1)NC(=O)c1ccccc1,45µM*,10%,-26%,-6%,-2%
CN(C)CCCn1c(=O)n(CCc2ccccc2)c(=O)c2c3c(sc21)CCCCC3,12%,-1%,-6%,-9%,1%
O=C(Nc1ccc(-c2nc3ncccc3o2)cc1)c1ccco1,20µM*,-1%,-22%,0%,-26%
CCOC(=O)C1CCCN(c2c(N3CCN(C)CC3)c(=O)c2=O)C1 (configuration not stated),5.6µM*,12%,-6%,2%,-5%
Cc1ccccc1NC(=S)Nn1cnnc1,-19%,-5%,5%,/,-12%
CC(C)SC1=NC(C)(C)C=C(/C=C/c2ccc(Cl)cc2Cl)N1,16µM*,2%,-14%,-18%,0%
O=C(c1ccc(S(=O)(=O)Cc2ccccc2Cl)c([N+](=O)[O-])c1)N1CCOCC1,11µM*,0%,1%,-2%,2%
COc1ccc(NC(=O)c2noc3c2CCC3)cc1,-23%,16µM*,40µM*,-10%,-17%
COc1cccc(NC(=O)CN(C)C(=O)c2cc(-c3ccco3)nc3ccccc23)c1,?,/,17%,/,-17%
Cc1nnc(SCc2cc([N+](=O)[O-])cc3c2OCOC3)[nH]c1=O,8%,3%,-11%,0%,-1%
O=C(N/N=C/C=C\c1ccco1)c1ccccn1,10µM*,-4%,2%,?,-16%
COc1cc2c(C#N)c(N3CCCCC3)nc(N)c2c(N)n1,-15%,-7%,6%,2.2µM*,2%
C=CCOC(=O)C1=C(C)NC(=O)NC1c1ccc(N(C)C)cc1 (configuration not stated),45µM*,7%,-11%,-4%,-3%
CC(C)Oc1cccc(C(=O)NC(=S)Nc2cccnc2)c1,?,0%,-20%,?,3%
SMILES,Sm TGR block,LmPK inh,RE007 growth inh,Giardia FBPA inh,TbPYK inhibitor
Cc1ccc(CNS(=O)(=O)c2ccc3c(c2)C(C)(C)C(=O)N3C)cc1,-17%,-4%,15%,9%,0%
O=C(CCS(=O)(=O)c1ccccc1)N1CCCc2ccccc21,40µM*,2%,-10%,10%,0%
O=C(O)c1cc(/C=C/C(=O)c2cc(F)ccc2O)c2c(c1)COCO2,28µM*,12%,-17%,0%,-8%
CCOC(=O)N1CCN(C(=O)c2cc3c(=O)n4cccc(C)c4nc3s2)CC1,2%,-5%,7%,4%,0%
Brc1ccc(-c2nc3ncccn3c2Nc2ccc3c(c2)OCCO3)o1,-27%,-1%,6%,3%,-4%
COC(=O)c1ccc(C(=O)OC)c(NC(=O)c2c(-c3ccccc3)c(-c3ccccc3)nn(C)c2=O)c1,4%,/,/,/,-1%
C/C(=C\c1ccccc1)C(=O)n1nnc2ccccc21,20µM*,-9%,-9%,5%,14%
CC(=O)C1CCC2C3CCC4CC(=O)CCC4(C)C3C(O)CC12C (configuration not stated),/,/,3%,/,-3%
CCCCN(CC)CCCNC(=O)c1ccc2c(c1)NC(=O)CN2C,22µM*,/,/,/,-3%
CN(Cc1ccccc1)C(=O)c1cccc(NC(=O)C2CCCN(C(=O)OC(C)(C)C)C2)c1 (configuration not stated),/,/,6%,/,-9%
COc1ccc(Nc2nc(C)cc(=O)[nH]2)c(OC)c1,-16%,-2%,2%,-14%,-5%
C/C(CC(=O)Nc1ccccn1)=N\NC(=O)C(=O)Nc1ccccc1C,1%,-1%,-9%,1%,-5%
COc1ccc(-c2ccc(CCC(=O)O)n2Cc2ccco2)cc1,25µM*,11%,-4%,20%,4%
Cc1nc(CC(=O)NNS(=O)(=O)c2cccc(Cl)c2Cl)cs1,/,/,-14%,/,-7%
Cc1c(NC(=O)CN(c2ccc(F)cc2)S(=O)(=O)c2ccccc2)c(=O)n(-c2ccccc2)n1C,10µM*,-7%,-6%,/,2%
COc1ccccc1NS(=O)(=O)c1cccc2cccnc12,5%,5%,-1%,-19%,0%
CCCCNS(=O)(=O)c1ccc2nc(NC(=O)c3cccnc3)sc2c1,-5%,/,/,/,-1%
Cc1ccc(C(=O)Nc2cccnc2N2CCN(C)CC2)cc1,10%,-2%,-13%,-4%,0%
Nc1cccc2c1C(=O)N(C(=O)/C=C/c1cccc(F)c1)C2=O,6.3µM*,-10%,?,-3%,-10%
COc1cccc(-c2n[nH]c(=S)n2Cc2ccco2)c1,35µM*,?,14%,-15%,?
CC1=NN=C(c2ccccc2)C(c2c[nH]c3ccccc23)N1O (configuration not stated),-2%,0%,5%,-4%,-16%

# Source: PubChem BioAssay
